# According to the supplement of paper PMC10646978:
# ± gives the standard deviation.
# System: RAW-Dual (murine macrophage reporter line)
# Experiment: NF-kB reporter (SEAP) activity fold change vs agonist alone; higher = enhanced NF-kB activity
# Conditions: modulator concentration 10 µM; agonist: CpG ODN 1826 0.5 ug/mL
# How it was run: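 Overnight stimulation with a PRR agonist followed pre-incubation for 1 hour at 37 °C with compound at 10 μM final. This was done in RAW-Dual murine macrophage reporter cells seeded at 50 000 per well in 384-well plates. NF-κB (SEAP, QUANTI-Blue absorbance at 620 nm) and IRF (Lucia luciferase, QUANTI-Luc luminescence) were read from the supernatant. Each reporter's fold change relative to the mean agonist-only control on the same plate was averaged over replicate plates.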
row,SMILES,NF-kB reporter
1,Oc1ccc(OCc2ccccc2)cc1,1.78 ± 0.25
2,O=C(NCC(O)Cc1ccccc1)Nc1ccc(F)cc1 (stereo not given),0.893 ± 0.096
3,CCC(=O)CC(O)(c1ccccc1)C(F)(F)F (stereo not given),1.04 ± 0.099
4,COc1ccc(C(C)=NNC(=O)Nc2ccccc2)c(OC)c1,0.92 ± 0.083
5,NS(=O)(=O)c1ccc(F)cc1,0.947 ± 0.076
6,Cc1ncsc1C(=O)NC1CCC(F)(F)CC1,1.06 ± 0.068
7,Cn1c2c(c3ccccc31)CCCC2NC=O (stereo not given),0.787 ± 0.061
8,O=C(NN=Cc1cccc(Cl)c1Cl)c1cc(O)cc(O)c1,1.02 ± 0.084
9,Cc1ccc(OCCOc2ncnc3ccccc23)c(Cl)c1,1.02 ± 0.11
10,Cc1ccsc1C(=CCCN1CCC[C@@H](C(=O)O)C1)c1sccc1C,1.06 ± 0.084
11,CNC(=O)[C@H](Cc1c[nH]c2ccccc12)NC(=O)[C@@H](CC(=O)NO)CC(C)C,1.1 ± 0.26
12,Clc1cccc(Nc2nc(-c3ccccn3)cs2)c1,0.881 ± 0.15
13,CN1CCN(CC(O)Cn2c3ccccc3c3ccccc32)CC1.O=C(O)C(=O)O (stereo not given),0.964 ± 0.074
14,CCOC(=O)c1c(N2C(=O)C3C4C=CC(O4)C3C2=O)sc2c1CCCC2 (stereo not given),0.87 ± 0.067
15,Cc1cc(OC2CN(C(=O)Cc3c[nH]c4ccccc34)C2)cc(=O)n1C1CC1,1.1 ± 0.055
16,O=C(CSC1CCCCC1)Nc1ccc(Br)cc1,1 ± 0.33
17,CN(C)C/C=C/C(=O)Nc1cc2c(Nc3ccc(F)c(Cl)c3)ncnc2cc1O[C@H]1CCOC1,0.0842 ± 0.0066
18,O=S(=O)(NCCn1ccn2nccc12)c1ccccc1Br,0.86 ± 0.053
19,CN(C)c1ccc(C=C(C#N)c2nc(-c3cc4ccccc4oc3=O)cs2)cc1,0.972 ± 0.057
20,N[C@@H](CC(=O)N1CCn2c(nnc2C(F)(F)F)C1)Cc1cc(F)c(F)cc1F,0.793 ± 0.19

row,SMILES,NF-kB reporter
1,COc1cc(C)n(CCNC(=O)c2ccccc2C(F)(F)F)c(=O)c1,0.904 ± 0.039
2,Cl.O=C1NCC2(CCN(CCc3ccccc3)CC2)O1,0.582 ± 0.028
3,CC1=NN(C(=O)OC(C)(C)C)C(O)(c2ccncc2)C1 (stereo not given),1.03 ± 0.084
4,O=c1c(O)c(-c2ccccc2)oc2cc(O)ccc12,1.21 ± 0.34
5,Cc1ccc(C)n1-c1ccc(C(=O)OCC(=O)c2ccc([N+](=O)[O-])cc2)cc1,0.888 ± 0.071
6,O=C(Cn1c(=O)oc2ccccc21)N1Cc2cncnc2C1,0.853 ± 0.24
7,Cc1ccc(C23CC4CC(CC(CN)(C4)C2)C3)cc1.Cl,0.827 ± 0.062
8,COc1ccc2c(c1)c(CC(=O)O)c(C)n2C(=O)c1ccc(Cl)cc1,1.23 ± 0.21
9,N#C[C@@H]1CCCN1C(=O)CNC12CC3CC(CC(O)(C3)C1)C2,0.79 ± 0.14
10,Nc1ncnc2c1ncn2C1OC(CO)C(O)C1O (stereo not given),0.951 ± 0.078
11,Cc1cn([C@@H]2C[C@@H](O)[C@H](CO)O2)c(=O)[nH]c1=O,1.12 ± 0.086
12,Cc1cc(OCC(O)Cn2cnc3ccccc32)ccc1Cl (stereo not given),1.05 ± 0.06
13,O=C1C(Cl)=C(N2CCCCC2)C(=O)N1c1cc(Cl)c(Cl)cc1Cl,0.743 ± 0.063
14,CS(=O)(=O)N(CC(=O)NCCSCc1cccc(Cl)c1)c1ccc(Cl)cc1,0.893 ± 0.093
15,O=C(CCCn1nc(-c2ccc(F)cc2)ccc1=O)Nc1cc(Cl)ccc1Cl,1.01 ± 0.16
16,N#CC(=Cc1cn(Cc2ccccc2Cl)c2ccccc12)c1nn(CCO)c(N)c1C#N,0.919 ± 0.077
17,O=C(O)CCCNC(=O)c1ccccc1C(=O)O,0.896 ± 0.092
18,CC(C)OCc1ccc(C(=O)Nc2nnc(C(C)C)s2)o1,0.988 ± 0.1
19,CC(=O)Oc1cccc2c1C(=O)c1c(OC(C)=O)cc(C(=O)O)cc1C2=O,1.14 ± 0.088
20,Cc1occc1C(=O)Nc1ccc(F)c(F)c1,1.07 ± 0.12

# Same assay, conditions: modulator concentration 10 µM; agonist: LPS 0.1 ug/mL
row,SMILES,NF-kB reporter
1,Oc1ccc(OCc2ccccc2)cc1,1.51 ± 0.34
2,O=C(NCC(O)Cc1ccccc1)Nc1ccc(F)cc1 (stereo not given),0.969 ± 0.077
3,CCC(=O)CC(O)(c1ccccc1)C(F)(F)F (stereo not given),0.955 ± 0.19
4,COc1ccc(C(C)=NNC(=O)Nc2ccccc2)c(OC)c1,0.865 ± 0.092
5,NS(=O)(=O)c1ccc(F)cc1,1.04 ± 0.076
6,Cc1ncsc1C(=O)NC1CCC(F)(F)CC1,1.1 ± 0.088
7,Cn1c2c(c3ccccc31)CCCC2NC=O (stereo not given),0.931 ± 0.06
8,O=C(NN=Cc1cccc(Cl)c1Cl)c1cc(O)cc(O)c1,0.918 ± 0.092
9,Cc1ccc(OCCOc2ncnc3ccccc23)c(Cl)c1,1.02 ± 0.078
10,Cc1ccsc1C(=CCCN1CCC[C@@H](C(=O)O)C1)c1sccc1C,1.06 ± 0.053
11,CNC(=O)[C@H](Cc1c[nH]c2ccccc12)NC(=O)[C@@H](CC(=O)NO)CC(C)C,1.33 ± 0.074
12,Clc1cccc(Nc2nc(-c3ccccn3)cs2)c1,0.379 ± 0.2
13,CN1CCN(CC(O)Cn2c3ccccc3c3ccccc32)CC1.O=C(O)C(=O)O (stereo not given),0.946 ± 0.1
14,CCOC(=O)c1c(N2C(=O)C3C4C=CC(O4)C3C2=O)sc2c1CCCC2 (stereo not given),0.792 ± 0.11
15,Cc1cc(OC2CN(C(=O)Cc3c[nH]c4ccccc34)C2)cc(=O)n1C1CC1,1.1 ± 0.091
16,O=C(CSC1CCCCC1)Nc1ccc(Br)cc1,0.949 ± 0.07
17,CN(C)C/C=C/C(=O)Nc1cc2c(Nc3ccc(F)c(Cl)c3)ncnc2cc1O[C@H]1CCOC1,0.28 ± 0.053
18,O=S(=O)(NCCn1ccn2nccc12)c1ccccc1Br,0.904 ± 0.091
19,CN(C)c1ccc(C=C(C#N)c2nc(-c3cc4ccccc4oc3=O)cs2)cc1,1.04 ± 0.13
20,N[C@@H](CC(=O)N1CCn2c(nnc2C(F)(F)F)C1)Cc1cc(F)c(F)cc1F,0.989 ± 0.063

row,SMILES,NF-kB reporter
1,COc1cc(C)n(CCNC(=O)c2ccccc2C(F)(F)F)c(=O)c1,0.933 ± 0.076
2,Cl.O=C1NCC2(CCN(CCc3ccccc3)CC2)O1,0.641 ± 0.054
3,CC1=NN(C(=O)OC(C)(C)C)C(O)(c2ccncc2)C1 (stereo not given),1.01 ± 0.1
4,O=c1c(O)c(-c2ccccc2)oc2cc(O)ccc12,1.37 ± 0.084
5,Cc1ccc(C)n1-c1ccc(C(=O)OCC(=O)c2ccc([N+](=O)[O-])cc2)cc1,0.845 ± 0.054
6,O=C(Cn1c(=O)oc2ccccc21)N1Cc2cncnc2C1,1.04 ± 0.052
7,Cc1ccc(C23CC4CC(CC(CN)(C4)C2)C3)cc1.Cl,1.02 ± 0.063
8,COc1ccc2c(c1)c(CC(=O)O)c(C)n2C(=O)c1ccc(Cl)cc1,1.06 ± 0.16
9,N#C[C@@H]1CCCN1C(=O)CNC12CC3CC(CC(O)(C3)C1)C2,0.851 ± 0.15
10,Nc1ncnc2c1ncn2C1OC(CO)C(O)C1O (stereo not given),0.93 ± 0.079
11,Cc1cn([C@@H]2C[C@@H](O)[C@H](CO)O2)c(=O)[nH]c1=O,0.998 ± 0.054
12,Cc1cc(OCC(O)Cn2cnc3ccccc32)ccc1Cl (stereo not given),1.1 ± 0.084
13,O=C1C(Cl)=C(N2CCCCC2)C(=O)N1c1cc(Cl)c(Cl)cc1Cl,0.737 ± 0.049
14,CS(=O)(=O)N(CC(=O)NCCSCc1cccc(Cl)c1)c1ccc(Cl)cc1,0.962 ± 0.079
15,O=C(CCCn1nc(-c2ccc(F)cc2)ccc1=O)Nc1cc(Cl)ccc1Cl,1.06 ± 0.091
16,N#CC(=Cc1cn(Cc2ccccc2Cl)c2ccccc12)c1nn(CCO)c(N)c1C#N,0.959 ± 0.053
17,O=C(O)CCCNC(=O)c1ccccc1C(=O)O,0.911 ± 0.067
18,CC(C)OCc1ccc(C(=O)Nc2nnc(C(C)C)s2)o1,1 ± 0.079
19,CC(=O)Oc1cccc2c1C(=O)c1c(OC(C)=O)cc(C(=O)O)cc1C2=O,1.04 ± 0.077
20,Cc1occc1C(=O)Nc1ccc(F)c(F)c1,0.998 ± 0.16
